Bioassay records deposited in PubChem by National Center for Advancing Translational Sciences (NCATS).
A selection: hits, their analogues and other compounds. The true share with any hit is near 17%.
S2 tox: viability counter-screen for ATXN expression inhibitors; 400,000 compounds, 0.49% hits; S2 cells (HEK-293 line with an ATXN2-luciferase reporter) viability, CellTiter-Fluor protease fluorescence, 24 h; Potency, µM (top dose mostly 56.7 µM), hits mostly cytotoxic; further: nearly all actives have a fitted effect of over 40% in size
TGFb SMAD3 inh: TGF-b pathway inhibition; HepG2 CAGA-GFP TGF-b/SMAD3 reporter, GFP fluorescence, 18 h; TGF-beta stimulated, 500 pg/mL final; Potency, µM (highest dose often 46.1 µM), for inactives: top-dose activity, negative = inhibition, most hits filed as inhibitors; 410,000 compounds, 1.2% hits; further: on the % scale 0 is the no-effect control and ±100 the full control effect; nearly all actives have a fitted effect of over 65% in size
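First, reporter cells (HEPG2 CAGA-GFP) rested 2 h at 37 degrees C. Next, compounds were pinned in and TGF-beta added to 500 pg/mL final. After 18 h, GFP was imaged per cell and summed per well.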
TDP1 cell noCPT: qHTS for Inhibitors of human tyrosyl-DNA phosphodiesterase 1 (TDP1): qHTS in cells in absence of CPT. DT40 Tdp1-/- hTDP1 cells, no CPT, ATP luminescence, 48 h. Potency, µM (highest dose often 46.2 µM), without a hit: at the highest dose activity change, negative = growth inhibition, most hits filed as inhibitors. 420,000 compounds, 15% hits. AID 686978, 2013; further: on the % scale 0 is the no-effect control and ±100 the full control effect; nearly all actives have a fitted effect of over 55% in size
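Readout: luminescence from CellTiter-Glo after 30 min in the dark at RT. Cells: DT40 Tdp1-/- with stable hTDP1, 400/well. Exposure: compounds alone, ≥48 hr, 37 °C.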
TDP1 cell CPT: growth inhibition of DT40 Tdp1-/-;hTDP1 cells with camptothecin (screen for TDP1 inhibitors). Potency, µM (titrated, usually from 46.2 µM), for the others: at the top dose activity change, negative = growth inhibition, usual class: inhibitors. chicken DT40 Tdp1-/-;hTDP1 cells + 20 nM CPT, ATP luminescence, 48 h. 420,000 compounds, 12% hits; further: on the % scale 0 is the no-effect control and ±100 the full control effect; nearly all actives have a fitted effect of over 55% in size
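Chicken DT40 Tdp1-/- cells stably complemented with human TDP1 were seeded at 400 cells/well in medium containing 20 nM camptothecin, exposed to pin-transferred compounds, and grown at 37 °C for at least 48 hr. Viability was read as ATP luminescence.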
HepG2 tox: counter-screen for TGF-b inhibitors: cytotoxicity in HepG2 cells; HepG2 CAGA-GFP viability, ATP luminescence, 18 h; Potency, µM (titrated, usually from 46.1 µM), inactives show at the top dose activity change, negative = cytotoxicity, hits mostly cytotoxic; 410,000 compounds, 0.76% hits; AID 588856
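HepG2 CAGA-GFP cells (1000/well, DMEM with 1% FBS) received compound, then TGF-beta at 500 pg/mL final, and were incubated 18 hours at 37 degrees C. Viability was read by CellTiter-Glo luminescence. Media-only wells were set as complete cell-killing and DMSO as no toxicity.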
ATXN2 expr inh: reduces ATXN2 reporter expression in HEK-293 cells; Potency, µM (doses to about 57 µM), without a hit: at the top dose activity change, negative = inhibition, hits mostly inhibitors; HEK-293 ATXN2-luciferase reporter, luminescence, 24 h; 360,000 compounds, 0.72% hits; further: on the % scale 0 is the no-effect control and ±100 the full control effect; nearly all actives have a fitted effect of over 55% in size
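qHTS (up to 57 uM final) was run with 24 h compound exposure of reporter cells at 37 °C. Each well was multiplexed: SteadyGlo luminescence measured ATXN2-luciferase expression after a fluorogenic Gly-Phe-AFC viability readout (25 uM final).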
Starred values were filed as active, the others as inactive; i = inactive; ? = inconclusive; / = not tested or not shown. The call rests on the fitted dose curve; in most records, active means well fitted curve in the direction sought with a large enough effect; inconclusive means small, poorly fitted or top-dose-only effect, or another doubt; inactive means no such curve, though single readings can be large; an effect the other way counts as inactive or inconclusive. Potency means the concentration at half of the fitted maximal effect.

SMILES	S2 tox	TGFb SMAD3 inh	TDP1 cell noCPT	TDP1 cell CPT	HepG2 tox	ATXN2 expr inh
O=C(Nc1ccc(Cl)c(C(F)(F)F)c1)C1CCN(S(=O)(=O)c2cccc3nonc23)CC1	i	?	5.17µM*	13µM*	-28.9%	-4.2%
COc1ccc2nc(NC(=O)CS(=O)(=O)c3ccc(C)cc3)sc2c1	i	-1.6%	?	?	-0.2%	1.0%
O=C(N/N=C/c1c[nH]c2ccccc12)c1ccn(Cc2ccc(Cl)cc2Cl)n1	i	?	?	-20.7%	-2.9%	8.9%
O=C1CCN(CCc2ccccc2)CCN1[C@H](COc1ccccc1)c1ccccc1	?	10µM*	14.1µM*	14.6µM*	-27.2%	-19.1%
CN(C)c1ncc2nc(CCc3ccccc3)c(=O)n(Cc3ccc(F)cc3)c2n1	/	/	-27.1%	1.5%	/	/
COc1ccc(-c2nc3ccc(Br)cn3c2Cc2ccccc2)cc1OC	?	?	?	?	-2.9%	-19.0%
COc1ccc2c(c1)Cc1sc(NC(=O)c3cccc(C)c3)nc1-2	/	/	?	?	-0.3%	/
NC(=O)c1c(NC(=O)c2cccnc2)sc2c1CCCC2	i	-7.7%	-27.8%	-1.3%	-15.3%	0.5%
CCN(CCCNC(=O)COc1cc(=O)n(C)c2ccccc12)c1ccccc1	/	-28.3%	-23.9%	?	-31.0%	/
CS(=O)(=O)c1ncc(Cl)c(C(=O)Nc2c(C(=O)c3ccc(Cl)cc3)oc3ccccc23)n1	i	-17.5%	3.4%	?	-1.8%	9.5%
c1ccc(-c2nc3c4ccccc4ccn3c2CN2CCCCC2)cc1	?	-18.3%	20.6µM*	?	-18.6%	31.0%
Cc1ccc2oc3c(c(=O)c2c1)C(c1ccc(O)cc1)N(c1nc(C)c(C)s1)C3=O (stereo unspecified)	i	-0.2%	-8.1%	-5.3%	3.6%	2.0%
Cc1cccc(C=CC(=O)c2ccccc2)c1	i	?	23.1µM*	?	-28.8%	29.9%
Cc1ccc(-c2nnc(Nc3ccc(O)cc3)c3ccccc23)cc1S(=O)(=O)N1CCCCC1	/	2µM*	18.4µM*	7.31µM*	24.1%	/
CCCCCc1cc(=O)oc2c(C(CCN(CC)CC)c3ccc(N(C)C)cc3)c(OC)cc(OC)c12 (stereo unspecified)	25.1µM*	?	16.4µM*	?	-108.6%	?
O=C(Nc1ccccn1)c1ccc(Cl)s1	i	-3.8%	15.3%	5.3%	-16.8%	29.0%
CCCCSc1cc(C)nc(N)n1	i	10.8%	1.3%	-2.9%	-2.6%	1.4%
CCc1cc2c(COC(=O)c3cccc(S(C)(=O)=O)c3)cc(=O)oc2cc1O	/	7.6%	?	?	-4.4%	-2.1%
COC(=O)c1ccc(CNC(=O)C(NC(=O)c2ccco2)C(C)C)cc1 (stereo unspecified)	i	5.5%	2.8%	1.8%	-6.7%	-10.1%
CCOc1cc(-c2cc(-c3ccc(N)cc3)nc(N)c2C#N)ccc1O	i	?	18.4µM*	14.6µM*	-10.0%	14.1%
CC(=O)c1cccc(NC(=S)NC(=O)c2cncc(Br)c2)c1	i	6.5%	?	13µM*	-3.5%	/
Cc1ccc(-c2cc(C(=O)N(C)Cc3cnn(C)c3C)c3cc(Br)ccc3n2)cc1	?	-11.4%	10.3µM*	7.31µM*	-36.6%	?
CCN(C1CCCCC1)S(=O)(=O)CCNC(=O)c1ccc2c(c1)OCO2	i	10.8%	?	23.1µM*	-1.6%	-20.0%
CN1CCC(Oc2ccccc2Sc2ccccc2)CC1	i	38.1%	16.4µM*	?	-17.0%	-8.3%
CCCC[C@H](CN[C@@H](CNC)[C@H](C)CC)NCCC12CCC(CC1)C2	28.2µM*	?	3.66µM*	2.59µM*	-102.1%	28.2µM*
SMILES	S2 tox	TGFb SMAD3 inh	TDP1 cell noCPT	TDP1 cell CPT	HepG2 tox	ATXN2 expr inh
Nc1ccccc1Nc1cc(-c2ccccc2)[nH]n1	i	?	13µM*	-56.6%	22.6%	47.6%
Cn1c(N)c(C(C[N+](=O)[O-])c2c(F)cccc2Cl)c(=O)n(C)c1=O (stereo unspecified)	i	0.0%	2.06µM*	2.59µM*	-25.1%	-3.6%
CCOc1ccc(-c2cc(NC(=O)Nc3ccccc3C(F)(F)F)c(C(=O)OC)s2)cc1	/	-3.9%	?	?	3.8%	/
Cc1ccc(/C=N/N2CCN(C3c4ccccc4-c4ccccc43)CC2)o1	i	?	18.4µM*	?	-49.6%	/
OC[C@H]1O[C@@H]2O[C@H]3[C@H](O)[C@@H](O)[C@@H](O[C@H]4[C@H](O)[C@@H](O)[C@@H](O[C@H]5[C@H](O)[C@@H](O)[C@@H](O[C@H]6[C@H](O)[C@@H](O)[C@@H](O[C@H]7[C@H](O)[C@@H](O)[C@@H](O[C@H]1[C@H](O)[C@H]2O)O[C@@H]7CO)O[C@@H]6CO)O[C@@H]5CO)O[C@@H]4CO)O[C@@H]3CO	i	-20.1%	-6.0%	15.2%	-15.1%	-2.1%
CN(C)S(=O)(=O)N(CC(=O)NCCSc1ccc(Cl)cc1)c1ccccc1	i	?	?	?	-14.0%	-5.3%
COc1ccc(CCC(=O)Nc2ccc(S(=O)(=O)N3CCCC3)cc2)cc1OC	i	-6.5%	-1.9%	-16.5%	-4.9%	-7.2%
NC(=O)COC(=O)c1ccc2noc(-c3ccccc3)c2c1	i	-4.9%	13.8%	1.5%	5.8%	37.2%
COc1cc(NC(=O)c2cccc(Cl)c2Cl)ccc1NC(=O)c1cc2ccccc2o1	?	-13.9%	2.59µM*	5.17µM*	-18.1%	-0.8%
C=C(c1ccc2nc(NC(=O)OC)[nH]c2c1)c1cccs1	?	?	0.82µM*	0.731µM*	-38.1%	8.6%
C/C(Cl)=C/Cn1c(NCCN(C)C)nc2c1c(=O)n(C)c(=O)n2C	i	7.8%	-3.9%	-1.1%	-7.9%	-6.7%
O=C(O)CCS(=O)(=O)c1cc(Br)cc2c1N(C(=O)C1CC1)CC2	i	7.4%	8.3%	19.6%	-7.7%	-11.4%
